Assay results published in PubChem BioAssay (EPA / NIEHS).
Records with an inconclusive call do not appear. Calls of active or inactive are those of the source. How the source made its calls, unless noted: active means hit-call score of the fitted dose curve at least 0.9, where 1 is the maximum; inactive means score below 0.9.

Key:
[1] = target: Nuclear respiratory factor 1 (Homo sapiens) (UniProt Q16656); assay: ATG_NRF1_CIS: Attagene CIS-FACTORIAL HepG2 Assay for human Nuclear Respiratory Factor 1 (NRF1) Orphan Gene (AID 2282987); conditions: HepG2 NRF1 cis-element reporter, Attagene multiplex; actives raise or lower the signal
Outline: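 Endogenous NRF1-driven reporter transcription measured in transiently transfected human HepG2 liver cells. Readout: reporter mRNA by RT-PCR and capillary electrophoresis with fluorescence detection, 24 h post-dosing. Gain or loss of signal fitted relative to DMSO baseline.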

[2] = ATG_NFI_CIS: Attagene CIS-FACTORIAL HepG2 Assay for human Nuclear Factor I (NFI) (AID 2282989); conditions: HepG2 cis-regulatory reporter, NFI response element transcription; actives raise or lower the signal
Outline: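 After transient transfection of HepG2 with cis-promoter reporter constructs and 24 h dosing, RNA is reverse-transcribed, amplified, 6-FAM end-labelled and HpaI-digested before capillary analysis. Bidirectional curve fitting against DMSO.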

[3] = target: Myc proto-oncogene protein (Homo sapiens) (UniProt P01106); assay: ATG_Myc_CIS: Attagene CIS-FACTORIAL HepG2 Assay for human Myelocytomatosis (Myc) Proto-Oncogene Transcription Factor (AID 2282990); conditions: HepG2, Attagene cis-reporter transcription factor activity; actives raise or lower the signal
Outline: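 Cells of the HepG2 human liver line bear multiple cis-driven reporter transcription units. Reporter mRNA after 24 h exposure is reverse-transcribed, amplified, labelled and resolved by capillary electrophoresis, with gain- or loss-of-signal fitting relative to DMSO.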

[4] = ATG_NRF2_ARE_CIS: Attagene CIS-FACTORIAL HepG2 Assay for human Nuclear Factor Erythroid 2 Related Factor 2 (NFR2) response to Antioxidant Response Elements (ARE) (AID 2282992); conditions: HepG2 Attagene ARE/NRF2 reporter, transcription factor activity; actives raise or lower the signal
Outline: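 Endogenous transcription factor activity read out as reporter transcript levels (RT-PCR plus capillary electrophoresis, fluorescence) in transiently transfected HepG2 cells. Measured at 24 h after dosing; gain or loss of signal fitted versus DMSO.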

[5] = ATG_Oct_MLP_CIS: Attagene CIS-FACTORIAL HepG2 Assay for human Octamer-Binding Transcription Factor (Oct) (AID 2282993); conditions: HepG2 Attagene cis-factorial Oct reporter, mRNA; actives raise or lower the signal
Outline: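 Cells of the HepG2 line express promoter-controlled reporter sequences whose mRNA levels, after 24 h treatment, are measured by RT-PCR and capillary electrophoresis. Increases and decreases are scored relative to DMSO.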

[6] = target: Cellular tumor antigen p53 (Homo sapiens) (UniProt P04637); assay: ATG_p53_CIS: Attagene CIS-FACTORIAL HepG2 Assay for human p53 Transcription Factor (AID 2282994); conditions: HepG2 p53 cis-element reporter, Attagene mRNA; actives raise or lower the signal
Outline: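 Endogenous p53 activity read in transiently transfected HepG2 from a cis-element-driven reporter transcript after 24 h exposure. RNA reverse-transcribed, PCR-amplified, fluorescently labelled and sized by capillary electrophoresis; gain or loss fitted against DMSO baseline.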

[7] = BSK_3C_TissueFactor: BioMAP Diversity Plus: 3C Assay for Tissue Factor Biomarker Activity (AID 2282997); conditions: BioMAP 3C HUVEC, tissue factor biomarker readout; actives raise or lower the signal
Outline: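 After a 24 h chemical exposure of primary human umbilical vein endothelial cells, Tissue Factor levels were quantified by ELISA.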

[8] = BSK_3C_uPAR: BioMAP Diversity Plus: 3C Assay for Urokinase-type plasminogen activator receptor (uPAR) Biomarker Activity (AID 2282998); conditions: BioMAP 3C HUVEC, uPAR biomarker ELISA; actives raise or lower the signal
Outline: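 Endothelial primary cells of human umbilical vein origin received test chemical; 24 h later uPAR was assayed by ELISA. Fitting was bidirectional, DMSO as negative control.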

[9] = BSK_3C_VCAM1: BioMAP Diversity Plus: 3C Assay for Vascular cell adhesion molecule 1 (VCAM1) Biomarker Activity (AID 2282999); conditions: BioMAP 3C HUVEC, VCAM1 ELISA, cytokine-stimulated; actives raise or lower the signal
Outline: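 Activity fitted in both directions relative to DMSO, with ELISA measurement of the surface marker on primary HUVEC (3C) at 24 h post-treatment; parallel SRB staining (0.1% SRB, TCA-fixed, 560 nm) flagged overt cytotoxicity.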

[10] = target: human Peroxisome Proliferator-activated Receptor alpha (PPARa), PPARA (gene 5465) (UniProt Q07869); assay: ATG_PPARa_TRANS: Attagene TRANS-FACTORIAL HepG2 Assay for human Peroxisome Proliferator-activated Receptor alpha (PPARa) (AID 2283001; active means hit-call score of the fitted dose curve at least 0.9, where 1 is the maximum)
Outline: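 Transfected HepG2 cells treated with test chemical for 24 h. RNA isolated, reverse-transcribed with oligo(dT), PCR-amplified, FAM-labelled and HpaI-digested. Fragments sized by capillary electrophoresis; gain-of-signal fit relative to DMSO.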

[11] = target: human Peroxisome Proliferator-activated Receptor delta (PPARd), PPARD (gene 5467) (UniProt Q03181); assay: ATG_PPARd_TRANS: Attagene TRANS-FACTORIAL HepG2 Assay for human Peroxisome Proliferator-activated Receptor delta (PPARd) (AID 2283002; active means hit-call score of the fitted dose curve at least 0.9, where 1 is the maximum)
Outline: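 Cell-based TRANS reporter: HepG2, transient MRTU transfection, 24 h exposure. Readout = reporter mRNA (RT-PCR/CE, 6-FAM). Gain-of-signal fit vs DMSO control.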

[12] = read-out: Intercellular Adhesion Molecule 1 (ICAM1), ICAM1 (gene 3383); assay: BSK_3C_ICAM1: BioMAP Diversity Plus: 3C Assay for Intercellular Adhesion Molecule 1 (ICAM1) Biomarker Activity (AID 2283003); conditions: primary human endothelial cells (HUVEC); actives raise or lower the signal
Outline: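 Using DMSO as baseline, bidirectional curve fitting was applied to ICAM-1 ELISA signals from HUVEC in the 3C system, measured 24 h after compound addition.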

[13] = target: Retinoic acid receptor alpha (Homo sapiens) (UniProt P10276); assay: ATG_RARa_TRANS: Attagene TRANS-FACTORIAL HepG2 Assay for human Retinoic Acid Receptor alpha (RARa) (AID 2283005; active means hit-call score of the fitted dose curve at least 0.9, where 1 is the maximum)
Outline: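 Reporter transcripts, measured by RT-PCR with fluorescent labeling and capillary electrophoresis after 24 h dosing, reflect activity of an exogenous human RARa–GAL4 fusion in transiently transfected HepG2. Fitted for increase relative to DMSO.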

[14] = BSK_3C_Proliferation: Cell Proliferation Assessment in the BioMAP Diversity Plus: 3C Assay (AID 2283006); conditions: primary human endothelial cells (HUVEC);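 on AC50: potency may reflect either rise or fall in cell number versus DMSO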
Outline: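 Measured here: sulforhodamine B (0.1%) staining of TCA-fixed sub-confluent umbilical vein endothelial cultures 48 h post-dosing, absorbance 560 nm. DMSO served as negative control and baseline; both signal gain and loss were modelled.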

[15] = target: Nuclear receptor subfamily 1 group I member 2 (Homo sapiens) (UniProt O75469); assay: ATG_PXR_TRANS: Attagene TRANS-FACTORIAL HepG2 Assay for human Pregnane X Receptor (PXR) (AID 2283008; active means hit-call score of the fitted dose curve at least 0.9, where 1 is the maximum)
Outline: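 Transactivation by exogenous PXR–GAL4 fusion measured as reporter transcript induction after 24 h compound treatment of transfected human HepG2 cells. Read-out via RT-PCR and capillary electrophoresis of labelled fragments, fitted upward relative to DMSO.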

[16] = target: human Retinoic Acid Receptor gamma (RARg), RARG (gene 5916) (UniProt P13631); assay: ATG_RARg_TRANS: Attagene TRANS-FACTORIAL HepG2 Assay for human Retinoic Acid Receptor gamma (RARg) (AID 2283009; active means hit-call score of the fitted dose curve at least 0.9, where 1 is the maximum)
Outline: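 Gain-of-signal relative to DMSO is reported from fluorescent capillary electrophoresis of RT-PCR reporter products. These came from HepG2 cells expressing transfected RARg-GAL4 chimeras with UAS reporters, harvested 24 h after dosing.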

[17] = BSK_4H_Eotaxin3: BioMAP Diversity Plus: 4H Assay for Eotaxin 3 Biomarker Activity (AID 2283000); conditions: primary human endothelial cells (HUVEC); actives raise or lower the signal;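 further: CCL26 protein level quantified by ELISA in parallel with SRB cytotoxicity check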
Outline: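 Chemicals were added to human umbilical vein endothelium cultures, and Eotaxin-3 was quantified by ELISA at 24 h. Values were derived by bidirectional fitting with DMSO serving as negative control and activity baseline.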

[18] = target: human Retinoic Acid Receptor beta (RARb), RARB (gene 5915) (UniProt P10826); assay: ATG_RARb_TRANS: Attagene TRANS-FACTORIAL HepG2 Assay for human Retinoic Acid Receptor beta (AID 2283004; active means hit-call score of the fitted dose curve at least 0.9, where 1 is the maximum)
Outline: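 Transient transfection of HepG2 with multiple reporter units → chemical dosing, 24 h → total RNA isolation → RT with oligo(dT) → reporter-specific PCR, 6-FAM primer extension, HpaI digest → capillary electrophoresis. Positive direction vs DMSO control.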

[19] = target: Peroxisome proliferator-activated receptor gamma (Homo sapiens) (UniProt P37231); assay: ATG_PPARg_TRANS: Attagene TRANS-FACTORIAL HepG2 Assay for human Peroxisome Proliferator-activated Receptor-gamma (PPARg) (AID 2283007; active means hit-call score of the fitted dose curve at least 0.9, where 1 is the maximum)
Outline: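 Read-out: reporter mRNA induction, detected by fluorescence after RT-PCR and capillary electrophoresis. Transiently transfected human HepG2 liver cells carrying a chimeric NR-Gal4 construct were dosed for 24 h; activity was fitted upward relative to DMSO.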

[20] = ATG_NF_kB_CIS: Attagene CIS-FACTORIAL HepG2 Assay for human Nuclear Factor Kappa B (NF-kB) (AID 2282991); conditions: HepG2 Attagene cis-factorial NF-kB reporter mRNA; actives raise or lower the signal
Outline: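 Read-out: reporter transcript levels quantified by RT-PCR plus capillary electrophoresis of 6-FAM-labelled, HpaI-cut fragments. Transfected HepG2 cells, 24 h compound exposure, endogenous NF-kB-driven cis element; gain or loss scored versus DMSO.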

Measured: AC50

Sequence of Myc proto-oncogene protein (Homo sapiens) (P01106 whole entry, looked up): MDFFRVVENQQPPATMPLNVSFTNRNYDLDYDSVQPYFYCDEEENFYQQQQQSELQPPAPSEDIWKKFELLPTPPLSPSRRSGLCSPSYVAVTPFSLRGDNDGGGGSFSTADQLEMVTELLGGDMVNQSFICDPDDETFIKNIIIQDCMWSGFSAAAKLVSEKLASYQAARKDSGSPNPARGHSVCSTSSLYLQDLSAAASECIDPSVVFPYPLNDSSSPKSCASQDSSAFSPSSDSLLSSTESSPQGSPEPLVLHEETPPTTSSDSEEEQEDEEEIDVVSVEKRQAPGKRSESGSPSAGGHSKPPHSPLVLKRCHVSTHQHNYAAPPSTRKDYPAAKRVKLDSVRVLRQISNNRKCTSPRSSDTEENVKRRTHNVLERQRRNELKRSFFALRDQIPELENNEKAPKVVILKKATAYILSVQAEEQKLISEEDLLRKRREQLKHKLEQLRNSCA
Sequence of Nuclear receptor subfamily 1 group I member 2 (Homo sapiens) (O75469 whole entry, looked up, the tested form may be a part): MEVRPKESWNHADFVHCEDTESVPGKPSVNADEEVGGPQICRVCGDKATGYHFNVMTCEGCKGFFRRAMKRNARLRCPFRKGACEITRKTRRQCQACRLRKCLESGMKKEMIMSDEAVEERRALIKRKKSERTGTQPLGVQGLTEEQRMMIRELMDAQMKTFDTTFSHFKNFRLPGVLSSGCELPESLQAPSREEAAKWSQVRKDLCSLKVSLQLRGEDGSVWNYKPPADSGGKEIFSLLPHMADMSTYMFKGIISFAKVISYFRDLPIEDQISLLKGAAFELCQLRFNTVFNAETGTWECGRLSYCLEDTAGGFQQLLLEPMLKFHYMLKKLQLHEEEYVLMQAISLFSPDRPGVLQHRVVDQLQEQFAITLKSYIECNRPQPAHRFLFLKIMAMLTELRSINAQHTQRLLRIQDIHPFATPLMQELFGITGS
Sequence of human Peroxisome Proliferator-activated Receptor delta (PPARd), PPARD (gene 5467) (Q03181 whole entry, looked up): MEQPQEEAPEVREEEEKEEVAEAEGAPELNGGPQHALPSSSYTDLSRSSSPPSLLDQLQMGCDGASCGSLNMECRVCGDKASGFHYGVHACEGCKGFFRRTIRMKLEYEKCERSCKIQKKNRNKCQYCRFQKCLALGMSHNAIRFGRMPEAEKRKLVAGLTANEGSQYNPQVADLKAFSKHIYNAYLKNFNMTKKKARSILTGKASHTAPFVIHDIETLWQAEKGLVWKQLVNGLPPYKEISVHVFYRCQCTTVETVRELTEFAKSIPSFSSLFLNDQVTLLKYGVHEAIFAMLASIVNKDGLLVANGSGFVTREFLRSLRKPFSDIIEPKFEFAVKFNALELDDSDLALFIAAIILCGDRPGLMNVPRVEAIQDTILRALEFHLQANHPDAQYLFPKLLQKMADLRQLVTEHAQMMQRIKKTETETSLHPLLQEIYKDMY
Sequence of Nuclear respiratory factor 1 (Homo sapiens) (Q16656 whole entry, looked up): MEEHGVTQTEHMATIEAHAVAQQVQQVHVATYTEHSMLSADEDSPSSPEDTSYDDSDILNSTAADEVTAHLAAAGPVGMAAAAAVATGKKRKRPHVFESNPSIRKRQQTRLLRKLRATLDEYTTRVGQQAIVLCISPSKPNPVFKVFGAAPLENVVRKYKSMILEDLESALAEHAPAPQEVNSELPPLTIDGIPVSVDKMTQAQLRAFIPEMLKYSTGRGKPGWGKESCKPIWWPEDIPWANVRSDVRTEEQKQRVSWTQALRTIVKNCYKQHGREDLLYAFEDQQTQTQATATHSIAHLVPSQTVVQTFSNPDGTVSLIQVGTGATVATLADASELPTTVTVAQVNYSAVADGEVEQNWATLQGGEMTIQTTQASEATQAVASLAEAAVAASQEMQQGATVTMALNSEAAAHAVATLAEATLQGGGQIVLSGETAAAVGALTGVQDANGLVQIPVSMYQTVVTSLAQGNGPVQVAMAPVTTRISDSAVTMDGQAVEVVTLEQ
Sequence of human Retinoic Acid Receptor gamma (RARg), RARG (gene 5916) (P13631 whole entry, looked up, the tested form may be a part): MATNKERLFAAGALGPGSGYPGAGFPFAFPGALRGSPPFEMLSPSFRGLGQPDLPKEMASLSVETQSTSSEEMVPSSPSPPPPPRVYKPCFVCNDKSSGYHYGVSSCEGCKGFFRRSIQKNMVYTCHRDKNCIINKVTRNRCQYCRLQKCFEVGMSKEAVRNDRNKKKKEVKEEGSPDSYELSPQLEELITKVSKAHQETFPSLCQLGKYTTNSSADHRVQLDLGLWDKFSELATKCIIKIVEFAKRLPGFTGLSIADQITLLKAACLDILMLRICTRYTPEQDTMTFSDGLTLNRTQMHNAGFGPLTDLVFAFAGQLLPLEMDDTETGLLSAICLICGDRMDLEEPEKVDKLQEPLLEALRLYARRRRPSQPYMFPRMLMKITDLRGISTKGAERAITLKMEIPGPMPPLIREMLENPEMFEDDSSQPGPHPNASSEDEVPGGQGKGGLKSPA
Sequence of Retinoic acid receptor alpha (Homo sapiens) (P10276 whole entry, looked up, the tested form may be a part): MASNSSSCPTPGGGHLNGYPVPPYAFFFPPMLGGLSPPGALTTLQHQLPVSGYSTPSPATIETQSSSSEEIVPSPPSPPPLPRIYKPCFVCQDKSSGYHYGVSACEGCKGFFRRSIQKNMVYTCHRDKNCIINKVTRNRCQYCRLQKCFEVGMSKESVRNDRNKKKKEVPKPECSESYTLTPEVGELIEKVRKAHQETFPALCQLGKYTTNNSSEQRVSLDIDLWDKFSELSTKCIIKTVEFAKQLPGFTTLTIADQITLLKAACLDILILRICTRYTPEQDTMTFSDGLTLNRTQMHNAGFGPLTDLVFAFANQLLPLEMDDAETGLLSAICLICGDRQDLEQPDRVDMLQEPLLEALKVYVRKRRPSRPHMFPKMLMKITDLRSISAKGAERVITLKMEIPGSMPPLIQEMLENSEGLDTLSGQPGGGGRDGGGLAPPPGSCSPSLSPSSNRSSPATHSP
Sequence of Cellular tumor antigen p53 (Homo sapiens) (P04637 whole entry, looked up): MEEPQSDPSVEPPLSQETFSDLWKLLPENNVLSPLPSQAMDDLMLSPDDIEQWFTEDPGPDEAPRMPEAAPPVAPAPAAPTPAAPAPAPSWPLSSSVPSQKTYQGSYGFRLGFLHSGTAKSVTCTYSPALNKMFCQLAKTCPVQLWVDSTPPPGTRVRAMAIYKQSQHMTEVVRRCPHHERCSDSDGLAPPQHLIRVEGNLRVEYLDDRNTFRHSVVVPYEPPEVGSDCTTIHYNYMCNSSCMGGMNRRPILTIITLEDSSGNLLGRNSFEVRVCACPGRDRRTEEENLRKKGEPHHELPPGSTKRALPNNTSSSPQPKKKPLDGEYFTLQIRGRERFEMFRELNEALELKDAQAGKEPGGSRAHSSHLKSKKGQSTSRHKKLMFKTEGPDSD
Sequence of human Peroxisome Proliferator-activated Receptor alpha (PPARa), PPARA (gene 5465) (Q07869 whole entry, looked up, the tested form may be a part): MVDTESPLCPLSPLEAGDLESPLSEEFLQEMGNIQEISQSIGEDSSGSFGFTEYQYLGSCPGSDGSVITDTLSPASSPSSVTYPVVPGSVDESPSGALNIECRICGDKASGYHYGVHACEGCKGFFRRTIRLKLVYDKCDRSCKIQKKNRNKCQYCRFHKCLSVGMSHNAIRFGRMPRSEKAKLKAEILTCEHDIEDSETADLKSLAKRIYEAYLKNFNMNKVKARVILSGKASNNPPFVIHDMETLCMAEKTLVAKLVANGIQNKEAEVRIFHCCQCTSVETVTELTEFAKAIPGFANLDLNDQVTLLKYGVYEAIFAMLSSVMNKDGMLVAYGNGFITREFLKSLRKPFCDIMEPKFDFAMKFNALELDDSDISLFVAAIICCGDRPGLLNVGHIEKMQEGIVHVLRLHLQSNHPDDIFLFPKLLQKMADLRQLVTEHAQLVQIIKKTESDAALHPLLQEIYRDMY
Sequence of Peroxisome proliferator-activated receptor gamma (Homo sapiens) (P37231 whole entry, looked up, the tested form may be a part): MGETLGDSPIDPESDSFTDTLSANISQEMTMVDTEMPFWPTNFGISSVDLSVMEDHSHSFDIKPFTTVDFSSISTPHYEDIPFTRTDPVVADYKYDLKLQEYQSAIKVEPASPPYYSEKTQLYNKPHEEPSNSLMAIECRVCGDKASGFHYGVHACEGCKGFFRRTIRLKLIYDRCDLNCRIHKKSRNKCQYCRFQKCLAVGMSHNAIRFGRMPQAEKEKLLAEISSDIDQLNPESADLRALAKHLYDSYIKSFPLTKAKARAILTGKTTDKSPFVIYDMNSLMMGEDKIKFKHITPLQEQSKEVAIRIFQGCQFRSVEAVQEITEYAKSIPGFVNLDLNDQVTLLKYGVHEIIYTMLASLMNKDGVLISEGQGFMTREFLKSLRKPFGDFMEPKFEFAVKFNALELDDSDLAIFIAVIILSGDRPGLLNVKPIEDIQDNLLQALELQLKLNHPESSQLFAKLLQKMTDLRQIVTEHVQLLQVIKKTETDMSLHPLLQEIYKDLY
Sequence of human Retinoic Acid Receptor beta (RARb), RARB (gene 5915) (P10826 whole entry, looked up): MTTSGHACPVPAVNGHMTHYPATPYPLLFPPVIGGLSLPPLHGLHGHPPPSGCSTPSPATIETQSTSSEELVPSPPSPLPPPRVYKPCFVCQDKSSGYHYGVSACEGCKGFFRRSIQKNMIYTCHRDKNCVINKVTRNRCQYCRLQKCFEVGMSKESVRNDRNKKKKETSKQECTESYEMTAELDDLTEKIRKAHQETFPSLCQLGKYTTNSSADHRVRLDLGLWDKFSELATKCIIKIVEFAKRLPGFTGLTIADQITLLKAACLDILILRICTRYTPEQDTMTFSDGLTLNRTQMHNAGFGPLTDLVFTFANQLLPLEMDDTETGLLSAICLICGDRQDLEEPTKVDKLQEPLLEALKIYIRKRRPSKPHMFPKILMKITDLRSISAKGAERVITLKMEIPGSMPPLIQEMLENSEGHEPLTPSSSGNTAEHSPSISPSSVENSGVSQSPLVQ

FC(F)(F)C(F)(F)C(F)(F)C(F)(F)C(F)(F)C(F)(F)CCI
not listed: [17] | [18] | [19] | [20]
inactive: all other assays above

CCCCCCCCCCCCCCCC
not listed: [11] | [15] | [19] | [20]
inactive: all other assays above

COCCOC[C@H](CC1(C(=O)NC2CCC(C(=O)O)CC2)CCCC1)C(=O)Oc1ccc2c(c1)CCC2 (stereo partly drawn)
active: [15] 20.6 µM
not listed: [13] | [20]
inactive: all other assays above

Cc1ccccc1Cl
not listed: [10] | [13] | [16] | [18] | [19] | [20]
inactive: all other assays above

COc1cc(/C=C/C(=O)CC(=O)/C=C/c2ccc(O)c(OC)c2)ccc1O
inactive: [1] | [3] | [10] | [11] | [13] | [15] | [16]
active: [2] 33.4 µM | [20] 33.4 µM | [4] 8.71 µM | [5] 33.4 µM | [6] 50.2 µM | [19] 8 µM

COc1ccc(S(=O)(=O)N2C(=O)[C@@](c3ccccc3OC)(N3C[C@H](O)C[C@H]3C(=O)N(C)C)c3cc(Cl)ccc32)c(OC)c1
active: [5] 38 µM | [6] 49.7 µM | [8] 20 µM | [9] 28.8 µM | [14] 28.7 µM | [15] 0.038 µM
not listed: [10] | [13] | [18] | [20]
inactive: all other assays above
